From PubChem BioAssay AID1159580 (chemical genetic matrix, 2015)
About 2,000 (36%) of roughly 5,500 compounds were called active. Not shown: some 18% with an inconclusive outcome. No stated cut-off is given here; in the data, active means normalized growth mostly below about 0.91 (no sharp cut-off); inconclusive means no clear call, values can overlap the other calls; inactive means mostly above about 0.92. The list shows a part of the results.

Assay: chemical genetic growth profiling, strain panel (AID 1159580);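 further: tested at 20 µM; growth read once vehicle control cultures reached saturation at 30 °C; 1 = growth at the plate median or of vehicle wells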
Conditions: growth OD

Measured: normalized growth

CC1=CC2C(C(C)C)CCC(C)(O)C2CC1 (stereo not drawn)
inactive: S. cerevisiae deletion strains, locus YJL187C, strain SWE1 (second series), stronger effect = lower value 1.01 | S. cerevisiae deletion strains, locus YJL187C, strain SWE1, stronger effect = lower value 1 | S. cerevisiae deletion strains, locus YJR043C, strain POL32, stronger effect = lower value 0.973 | S. cerevisiae deletion strains, locus YJR066W, strain TOR1, stronger effect = lower value 0.914 | S. cerevisiae deletion strains, locus YKL009W, strain mrt4, stronger effect = lower value 0.994 | S. cerevisiae deletion strains, locus YKL068W, stronger effect = lower value 0.972 | S. cerevisiae deletion strains, locus YKL085W, strain MDH1 (second series), stronger effect = lower value 0.979 | S. cerevisiae deletion strains, locus YKL085W, strain MDH1, stronger effect = lower value 0.979 | S. cerevisiae deletion strains, locus YKL160W, strain elf1, stronger effect = lower value 0.968 | S. cerevisiae deletion strains, locus YKL190W, strain CNB1, stronger effect = lower value 0.994 | S. cerevisiae deletion strains, locus YKR001C, strain vps1, stronger effect = lower value 0.989 | S. cerevisiae deletion strains, locus YKR026C, strain gcn3, stronger effect = lower value 0.993 | S. cerevisiae deletion strains, locus YKR091W, strain srl3, stronger effect = lower value 0.987 | S. cerevisiae deletion strains, locus YLL001W, strain dnm1, stronger effect = lower value 0.947 | S. cerevisiae deletion strains, locus YLL026W, stronger effect = lower value 0.988 | S. cerevisiae deletion strains, locus YLL041C, strain sdh2, stronger effect = lower value 0.995 | S. cerevisiae deletion strains, locus YLR027C, strain aat2, stronger effect = lower value 0.978 | S. cerevisiae deletion strains, locus YLR039C, strain RIC1, stronger effect = lower value 0.913 | S. cerevisiae deletion strains, locus YLR058C, strain SHM2, stronger effect = lower value 0.98 | S. cerevisiae deletion strains, locus YLR102C, strain apc9, stronger effect = lower value 0.989 | S. cerevisiae deletion strains, locus YLR113W, strain HOG1, stronger effect = lower value 0.887 | S. cerevisiae deletion strains, locus YLR221C, strain rsa3, stronger effect = lower value 0.986 | S. cerevisiae deletion strains, locus YLR258W, strain gsy2, stronger effect = lower value 0.971 | S. cerevisiae deletion strains, locus YLR268W, strain sec22, stronger effect = lower value 0.949 | S. cerevisiae deletion strains, locus YLR320W, strain mms22, stronger effect = lower value 0.966 | S. cerevisiae deletion strains, locus YLR330W, strain CHS5, stronger effect = lower value 0.982 | S. cerevisiae deletion strains, locus YLR342W, strain FKS1, stronger effect = lower value 0.983 | S. cerevisiae deletion strains, locus YLR357W, strain rsc2, stronger effect = lower value 1.08 | S. cerevisiae deletion strains, locus YLR370C, strain arc18, stronger effect = lower value 0.984 | S. cerevisiae deletion strains, locus YLR371W, strain rom2, stronger effect = lower value 1.01 | S. cerevisiae deletion strains, locus YLR384C, strain iki3, stronger effect = lower value 0.991 | S. cerevisiae deletion strains, locus YLR418C, strain cdc73, stronger effect = lower value 0.966 | S. cerevisiae deletion strains, locus YML016C, strain PPZ1, stronger effect = lower value 0.992 | S. cerevisiae deletion strains, locus YML032C, strain rad52, stronger effect = lower value 0.971 | S. cerevisiae deletion strains, locus YML120C, strain ndi1, stronger effect = lower value 0.966 | S. cerevisiae deletion strains, locus YML124C, strain tub3, stronger effect = lower value 0.985 | S. cerevisiae deletion strains, locus YMR058W, strain fet3, stronger effect = lower value 1.01 | S. cerevisiae deletion strains, locus YMR078C, strain ctf18, stronger effect = lower value 0.981 | S. cerevisiae deletion strains, locus YMR125W, strain sto1, stronger effect = lower value 1.02 | S. cerevisiae deletion strains, locus YMR129W, stronger effect = lower value 0.982 | S. cerevisiae deletion strains, locus YMR205C, strain PFK2, stronger effect = lower value 0.949 | S. cerevisiae deletion strains, locus YMR223W, strain ubp8, stronger effect = lower value 0.964 | S. cerevisiae deletion strains, locus YMR231W, strain pep5, stronger effect = lower value 0.994 | S. cerevisiae deletion strains, locus YMR307W, strain GAS1, stronger effect = lower value 0.993 | S. cerevisiae deletion strains, locus YNL067W, strain RPL9B, stronger effect = lower value 1.02 | S. cerevisiae deletion strains, locus YNL128W, strain TEP1, stronger effect = lower value 0.962 | S. cerevisiae deletion strains, locus YNL183C, strain NPR1, stronger effect = lower value 0.911 | S. cerevisiae deletion strains, locus YNL209W, strain ssb2, stronger effect = lower value 0.984 | S. cerevisiae deletion strains, locus YNL233W, strain BNI4, stronger effect = lower value 1.01 | S. cerevisiae deletion strains, locus YNL248C, strain rpa49, stronger effect = lower value 1.03 | S. cerevisiae deletion strains, locus YNL250W, strain rad50, stronger effect = lower value 0.952 | S. cerevisiae deletion strains, locus YNL271C, strain bni1, stronger effect = lower value 0.986 | S. cerevisiae deletion strains, locus YNL298W, strain CLA4, stronger effect = lower value 0.983 | S. cerevisiae deletion strains, locus YNL307C, strain MCK1, stronger effect = lower value 0.986 | S. cerevisiae deletion strains, locus YNL322C, strain KRE1 (second series), stronger effect = lower value 0.975 | S. cerevisiae deletion strains, locus YNL322C, strain KRE1, stronger effect = lower value 0.984 | S. cerevisiae deletion strains, locus YNR049C, strain mso1, stronger effect = lower value 0.998 | S. cerevisiae deletion strains, locus YNR052C, strain pop2, stronger effect = lower value 1 | S. cerevisiae deletion strains, locus YOL012C, strain htz1 1.19 | S. cerevisiae deletion strains, locus YOL147C, strain pex11, stronger effect = lower value 0.982 | S. cerevisiae deletion strains, locus YOR001W, strain rrp6, stronger effect = lower value 0.989 | S. cerevisiae deletion strains, locus YOR061W, strain CKA2, stronger effect = lower value 0.966 | S. cerevisiae deletion strains, locus YOR069W, strain VPS5, stronger effect = lower value 0.989 | S. cerevisiae deletion strains, locus YOR070C, strain gyp1, stronger effect = lower value 0.975 | S. cerevisiae deletion strains, locus YOR080W, strain dia2, stronger effect = lower value 0.993 | S. cerevisiae deletion strains, locus YOR083W, strain WHI5, stronger effect = lower value 0.964 | S. cerevisiae deletion strains, locus YOR106W, strain vam3, stronger effect = lower value 0.997 | S. cerevisiae deletion strains, locus YOR136W, strain idh2, stronger effect = lower value 0.968 | S. cerevisiae deletion strains, locus YOR144C, strain elg1, stronger effect = lower value 0.985 | S. cerevisiae deletion strains, locus YOR184W, strain ser1, stronger effect = lower value 0.933 | S. cerevisiae deletion strains, locus YOR231W, strain MKK1, stronger effect = lower value 0.911 | S. cerevisiae deletion strains, locus YOR265W, strain rbl2, stronger effect = lower value 0.978 | S. cerevisiae deletion strains, locus YOR270C, strain vph1, stronger effect = lower value 0.959 | S. cerevisiae deletion strains, locus YOR290C, strain snf2, stronger effect = lower value 0.997 | S. cerevisiae deletion strains, locus YOR316C, strain cot1, stronger effect = lower value 0.989 | S. cerevisiae deletion strains, locus YPL051W, strain arl3, stronger effect = lower value 0.946 | S. cerevisiae deletion strains, locus YPL078C, strain atp4, stronger effect = lower value 0.957 | S. cerevisiae deletion strains, locus YPL106C, strain sse1, stronger effect = lower value 1 | S. cerevisiae deletion strains, locus YPL240C, strain hsp82, stronger effect = lower value 0.987 | S. cerevisiae deletion strains, locus YPL256C, strain CLN2, stronger effect = lower value 0.915 | S. cerevisiae deletion strains, locus YPR119W, strain clb2, stronger effect = lower value 0.985 | S. cerevisiae deletion strains, locus YPR141C, strain kar3, stronger effect = lower value 0.97 | S. cerevisiae deletion strains, locus YPR163C, strain tif3, stronger effect = lower value 0.99 | S. cerevisiae deletion strains, locus YPR167C, strain met16, stronger effect = lower value 0.987 | S. cerevisiae deletion strains, strain wtn01, stronger effect = lower value 0.964 | S. cerevisiae strains, strain wild type, stronger effect = lower value 0.969
active: S. cerevisiae deletion strains, locus YLR262C, strain YPT6 (second series), stronger effect = lower value 0.81 | S. cerevisiae deletion strains, locus YNL071W, strain lat1, stronger effect = lower value 0.876
